Results taken from PubChem BioAssay (NCI).
Several values for one entry are separate records, joined by “and”; a condition that tells them apart may be missing. Equal entries are not always repeated. Compounds without any hit were thinned out: in the full panel of roughly 83,000, 20% have a hit.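 A percent growth of 40 corresponds to 60% growth inhibition; 0 means no net growth; -100 means all cells died. Active threshold: below 10.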 Activity calls are given as the source filed them.

Experiments:
Assay in all cases: NCI-60 one-dose screen, 48 h (100 = growth as untreated, 0 = no growth, -100 = all killed)
[1] = test system: NCI-H23 lung
[2] = test system: NCI-H226 lung
[3] = test system: NCI-H322M lung
[4] = test system: HOP-62 NSCLC
[5] = test system: NCI-H460 lung
[6] = test system: HOP-92 NSCLC
[7] = test system: NCI-H522 lung
[8] = test system: A549/ATCC NSCLC
[9] = test system: 786-0 renal
[10] = test system: COLO 205 colon

Measured: growth

Cc1ccc(S(=O)(=O)NCN2C(=O)c3ccccc3C2=O)cc1
inactive: [1]; 10 µM unless noted 103% | [2]; 10 µM unless noted 115% | [3]; 10 µM unless noted 105% | [4]; 10 µM unless noted 112% | [5]; 10 µM unless noted 113% | [6]; 10 µM unless noted 109% | [7]; 10 µM unless noted 103% | [8]; 10 µM unless noted 99% | [9]; 10 µM unless noted 103%

COc1ccccc1C(C)=O
inactive: [1]; 10 µM unless noted 94% and 109% | [2]; 10 µM unless noted 95.2% and 107% | [3]; 10 µM unless noted 97.5% and 103% | [4]; 10 µM unless noted 107% and 102% | [5]; 10 µM unless noted 99.8% and 109% | [6]; 10 µM unless noted 70.5% | [7]; 10 µM unless noted 113% | [8]; 10 µM unless noted 107% and 96.9% | [9]; 10 µM unless noted 110% and 96.6% | [10]; 10 µM unless noted 105%

COc1ccccc1NC(=O)OCC#CCOC(=O)Nc1ccccc1OC
inactive: [1]; 10 µM unless noted 101% and 95.5% | [2]; 10 µM unless noted 97.8% and 90.5% | [3]; 10 µM unless noted 112% and 98.4% | [4]; 10 µM unless noted 102% and 91.8% | [5]; 10 µM unless noted 110% and 94.7% | [6]; 10 µM unless noted 83.1% | [7]; 10 µM unless noted 80.2% and 76.8% | [8]; 10 µM unless noted 101% and 87% | [9]; 10 µM unless noted 108% and 88.2% | [10]; 10 µM unless noted 107% and 120%

CC1=NN(c2ccccc2)C(=O)C1C(=O)c1ccccc1 (centres undefined)
inactive: [1]; 10 µM unless noted 98.2% | [2]; 10 µM unless noted 92.6% | [3]; 10 µM unless noted 110% | [4]; 10 µM unless noted 111% | [5]; 10 µM unless noted 108% | [6]; 10 µM unless noted 78.4% | [7]; 10 µM unless noted 98.5% | [8]; 10 µM unless noted 91.5% | [9]; 10 µM unless noted 101% | [10]; 10 µM unless noted 106%

O=C(O)c1sccc1O
active: [7]; 100 µM -32.6%
inactive: [1]; 10 µM 80.1% | [1]; 100 µM 37.2% | [2]; 10 µM 89.2% | [2]; 100 µM 74.1% | [3]; 10 µM 87.5% | [3]; 100 µM 50.9% | [4]; 10 µM 102% | [4]; 100 µM 34.1% | [5]; 10 µM 91.2% | [5]; 100 µM 30.1% | [6]; 10 µM 66.9% | [6]; 100 µM 26.9% | [7]; 10 µM 64.5% | [8]; 10 µM 82.5% | [8]; 100 µM 38.8% | [9]; 10 µM 99.1% | [9]; 100 µM 47.6% | [10]; 10 µM 111% | [10]; 100 µM 84.6%

Cc1cc(-c2ccc(NS(=O)(=O)c3ccccc3)c(C)c2)ccc1NS(=O)(=O)c1ccccc1
inactive: [1]; 10 µM unless noted 85% and 97.8% | [2]; 10 µM unless noted 82.2% and 92.1% | [3]; 10 µM unless noted 92.7% and 121% | [4]; 10 µM unless noted 94.2% and 111% | [5]; 10 µM unless noted 78% and 87.6% | [6]; 10 µM unless noted 83.3% and 88% | [7]; 10 µM unless noted 52.8% and 64.8% | [8]; 10 µM unless noted 67% and 80.5% | [9]; 10 µM unless noted 96.8% and 107% | [10]; 10 µM unless noted 91.9% and 121%

N/C(=N\N=C\c1ccc2c(c1)OCO2)N/N=C\c1ccc2c(c1)OCO2
inactive: [1]; 10 µM unless noted 109% and 89% | [2]; 10 µM unless noted 106% and 108% | [3]; 10 µM unless noted 108% and 101% | [4]; 10 µM unless noted 115% and 101% | [5]; 10 µM unless noted 104% and 69.4% | [6]; 10 µM unless noted 99.8% | [7]; 10 µM unless noted 119% and 108% | [8]; 10 µM unless noted 107% and 108% | [9]; 10 µM unless noted 103% and 88.6% | [10]; 10 µM unless noted 108% and 94.5%

Cc1ccc(NCSc2ccc(Cl)cc2)cc1
inactive: [1]; 10 µM unless noted 80.7% and 93.2% | [2]; 10 µM unless noted 63.5% and 103% | [3]; 10 µM unless noted 94.8% and 94.6% | [4]; 10 µM unless noted 112% and 87.8% | [5]; 10 µM unless noted 82.7% and 93.8% | [6]; 10 µM unless noted 63% | [7]; 10 µM unless noted 29% and 47.1% | [8]; 10 µM unless noted 62% and 63.7% | [9]; 10 µM unless noted 39.1% and 53.7% | [10]; 10 µM unless noted 81.6% and 93.1%

Cn1c(=O)n(-c2ccc(C(C)(C)C#N)cc2)c2c3cc(-c4cnc5ccccc5c4)ccc3ncc21
7.45% (active) and 15.4% (inactive): [1]; 10 µM unless noted
active: [2]; 10 µM unless noted 7.02% and 9.42% | [3]; 10 µM unless noted 1.14% and -0.589% | [4]; 10 µM unless noted 1.69% and 3.34% | [5]; 10 µM unless noted 3.03% and -9.04% | [6]; 10 µM unless noted -4.42% | [7]; 10 µM unless noted 2.87% and -9.46% | [8]; 10 µM unless noted 0.549% and -9.22% | [9]; 10 µM unless noted 0.54% and -4.76% | [10]; 10 µM unless noted -25% and -3.99%

CN1CCN(CCC=C2c3ccccc3Sc3ccc(S(=O)(=O)N(C)C)cc32)CC1
-83.1% (active) and 44% (inactive): [10]; 10 µM unless noted
inactive: [1]; 10 µM unless noted 84.4% and 91% | [2]; 10 µM unless noted 111% and 108% | [3]; 10 µM unless noted 66.9% and 77.2% | [4]; 10 µM unless noted 75.9% and 83.8% | [5]; 10 µM unless noted 82.7% and 82% | [6]; 10 µM unless noted 29.4% | [7]; 10 µM unless noted 44.2% and 58.5% | [8]; 10 µM unless noted 69.3% and 79.6% | [9]; 10 µM unless noted 41.6% and 58.5%

O=C1OC2(c3ccccc31)c1ccc(O)c(O)c1Oc1c2ccc(O)c1O
inactive: [1]; 10 µM unless noted 105% and 102% | [2]; 10 µM unless noted 90.5% and 121% | [3]; 10 µM unless noted 109% and 130% | [4]; 10 µM unless noted 114% and 101% | [5]; 10 µM unless noted 114% and 109% | [6]; 10 µM unless noted 61.9% and 120% | [7]; 10 µM unless noted 89.8% and 84.1% | [8]; 10 µM unless noted 105% | [9]; 10 µM unless noted 109% and 117% | [10]; 10 µM unless noted 115% and 117%

COc1ccc2cc3[n+](cc2c1OC)CCc1cc2c(cc1-3)OCO2
inactive: [1]; 10 µM unless noted 43.4% and 50.4% | [2]; 10 µM unless noted 73.8% and 79.5% | [3]; 10 µM unless noted 96% and 99.4% | [4]; 10 µM unless noted 43.9% and 85.4% | [5]; 10 µM unless noted 75.9% and 88.9% | [6]; 10 µM unless noted 76.1% and 20.6% | [7]; 10 µM unless noted 68.7% and 53% | [8]; 10 µM unless noted 75.1% and 59.4% | [9]; 10 µM unless noted 73.5% and 66.9% | [10]; 10 µM unless noted 59.5% and 68.4%

CCN(CC)CCCC(C)Nc1ccnc2cc(Oc3ccccc3)ccc12 (centres undefined)
inactive: [1]; 10 µM unless noted 90.1% and 78.7% | [2]; 10 µM unless noted 99.7% and 112% | [3]; 10 µM unless noted 84.7% and 105% | [4]; 10 µM unless noted 68.9% and 83.2% | [5]; 10 µM unless noted 69.7% and 96.5% | [7]; 10 µM unless noted 55.9% | [8]; 10 µM unless noted 58.7% and 86.6% | [9]; 10 µM unless noted 64.3% and 84.6% | [10]; 10 µM unless noted 47.6% and 60.2%
-6.39% (active) and 60.3% (inactive): [6]; 10 µM unless noted

CC(=O)Nc1cc(S(=O)(=O)O)cc2cc(S(=O)(=O)O)c(N=Nc3ccccc3)c(O)c12
inactive: [1]; 10 µM unless noted 96.3% and 101% | [2]; 10 µM unless noted 99.7% and 105% | [3]; 10 µM unless noted 112% and 91.9% | [4]; 10 µM unless noted 140% and 98.6% | [5]; 10 µM unless noted 104% and 103% | [6]; 10 µM unless noted 82% and 102% | [7]; 10 µM unless noted 112% and 82.3% | [8]; 10 µM unless noted 108% and 97% | [9]; 10 µM unless noted 106% and 103% | [10]; 10 µM unless noted 99.7% and 109%

CC1CCCc2sc3nc(NNC(=O)c4cnccn4)n(-c4ccccc4)c(=O)c3c21 (centres undefined)
inactive: [1]; 10 µM unless noted 23.9% and 20.2% | [6]; 10 µM unless noted 44% and 42.3%
active: [2]; 10 µM unless noted -2.24% and -5.33% | [4]; 10 µM unless noted 4.44% and 1.42% | [5]; 10 µM unless noted 3.62% and -47.3% | [7]; 10 µM unless noted -10.4% and 6.49% | [8]; 10 µM unless noted 3.51% and 7.07% | [10]; 10 µM unless noted 4.98% and -2.77%
16.1% (inactive) and 6.45% (active): [9]; 10 µM unless noted
15.9% (inactive) and 6.48% (active): [3]; 10 µM unless noted
